The target in assay [1] is Protein kinase C gamma type (Homo sapiens) (UniProt P05129). The conditions noted are these: at 1 µM.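 Note: each value is an averaged percent inhibition of the enzyme.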
For assay [2], the target named is T1, Protein kinase C iota type (Homo sapiens) (UniProt P41743).
T1 sequence (whole entry): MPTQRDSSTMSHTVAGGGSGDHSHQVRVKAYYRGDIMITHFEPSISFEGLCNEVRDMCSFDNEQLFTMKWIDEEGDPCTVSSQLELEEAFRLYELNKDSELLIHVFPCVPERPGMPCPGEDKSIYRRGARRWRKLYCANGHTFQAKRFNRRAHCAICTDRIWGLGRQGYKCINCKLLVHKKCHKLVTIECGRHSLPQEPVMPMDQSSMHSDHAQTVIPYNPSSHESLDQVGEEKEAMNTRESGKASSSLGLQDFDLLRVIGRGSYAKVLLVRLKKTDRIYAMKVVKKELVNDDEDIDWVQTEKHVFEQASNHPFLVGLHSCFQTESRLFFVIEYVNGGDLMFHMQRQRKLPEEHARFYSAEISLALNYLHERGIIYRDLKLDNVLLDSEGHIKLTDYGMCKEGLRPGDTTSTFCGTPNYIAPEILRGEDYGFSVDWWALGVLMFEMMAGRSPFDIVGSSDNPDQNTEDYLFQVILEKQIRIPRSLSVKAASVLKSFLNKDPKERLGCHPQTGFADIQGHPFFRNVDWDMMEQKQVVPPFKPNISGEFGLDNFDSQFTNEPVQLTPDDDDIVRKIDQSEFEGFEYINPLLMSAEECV
The conditions noted are these: at 0.1 µM.

In assay [3] the target is T1, Protein kinase C iota type (Homo sapiens). Conditions: at 1 µM.
Assay [4] concerns the target Protein kinase C theta type (Homo sapiens) (UniProt Q04759). The conditions noted are these: at 0.1 µM.
Assay [5] shares this target. The conditions noted are these: at 1 µM.
Assay [6] addresses Protein kinase C beta type (Homo sapiens) (UniProt P05771). Conditions: at 0.1 µM.
The target is the same in assay [7]. Conditions: at 1 µM.
Assay [8] deals with T2, Serine/threonine-protein kinase D1 (Homo sapiens) (UniProt Q15139).
T2 sequence (whole entry): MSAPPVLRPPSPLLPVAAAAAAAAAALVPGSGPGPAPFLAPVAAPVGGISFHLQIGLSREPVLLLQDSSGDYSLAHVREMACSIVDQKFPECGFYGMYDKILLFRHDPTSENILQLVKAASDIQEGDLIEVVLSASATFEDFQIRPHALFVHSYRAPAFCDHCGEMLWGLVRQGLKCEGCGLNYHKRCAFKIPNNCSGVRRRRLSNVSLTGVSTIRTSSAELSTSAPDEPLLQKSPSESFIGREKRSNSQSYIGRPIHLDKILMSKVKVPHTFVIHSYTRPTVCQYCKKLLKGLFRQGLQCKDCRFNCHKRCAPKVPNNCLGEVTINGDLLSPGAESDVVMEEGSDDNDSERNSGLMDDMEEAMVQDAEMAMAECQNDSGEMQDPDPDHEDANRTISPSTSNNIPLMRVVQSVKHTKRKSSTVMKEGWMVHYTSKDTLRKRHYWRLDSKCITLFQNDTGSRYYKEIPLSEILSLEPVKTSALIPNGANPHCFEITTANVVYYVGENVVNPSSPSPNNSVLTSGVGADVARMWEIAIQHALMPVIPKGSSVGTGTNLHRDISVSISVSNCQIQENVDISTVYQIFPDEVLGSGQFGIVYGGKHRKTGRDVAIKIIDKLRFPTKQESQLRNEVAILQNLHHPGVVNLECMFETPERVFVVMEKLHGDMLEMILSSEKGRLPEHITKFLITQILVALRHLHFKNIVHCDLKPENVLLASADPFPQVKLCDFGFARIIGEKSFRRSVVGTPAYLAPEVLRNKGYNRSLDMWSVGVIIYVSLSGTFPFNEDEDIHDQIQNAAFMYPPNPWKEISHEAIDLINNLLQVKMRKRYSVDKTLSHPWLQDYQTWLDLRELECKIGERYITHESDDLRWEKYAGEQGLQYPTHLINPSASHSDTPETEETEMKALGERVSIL
The conditions noted are these: at 0.1 µM.

Assay [9] has as its target T2, Serine/threonine-protein kinase D1 (Homo sapiens). Conditions: at 1 µM.
In assay [10] the target is T3, Serine/threonine-protein kinase D2 (Homo sapiens) (UniProt Q9BZL6).
T3 sequence (whole entry): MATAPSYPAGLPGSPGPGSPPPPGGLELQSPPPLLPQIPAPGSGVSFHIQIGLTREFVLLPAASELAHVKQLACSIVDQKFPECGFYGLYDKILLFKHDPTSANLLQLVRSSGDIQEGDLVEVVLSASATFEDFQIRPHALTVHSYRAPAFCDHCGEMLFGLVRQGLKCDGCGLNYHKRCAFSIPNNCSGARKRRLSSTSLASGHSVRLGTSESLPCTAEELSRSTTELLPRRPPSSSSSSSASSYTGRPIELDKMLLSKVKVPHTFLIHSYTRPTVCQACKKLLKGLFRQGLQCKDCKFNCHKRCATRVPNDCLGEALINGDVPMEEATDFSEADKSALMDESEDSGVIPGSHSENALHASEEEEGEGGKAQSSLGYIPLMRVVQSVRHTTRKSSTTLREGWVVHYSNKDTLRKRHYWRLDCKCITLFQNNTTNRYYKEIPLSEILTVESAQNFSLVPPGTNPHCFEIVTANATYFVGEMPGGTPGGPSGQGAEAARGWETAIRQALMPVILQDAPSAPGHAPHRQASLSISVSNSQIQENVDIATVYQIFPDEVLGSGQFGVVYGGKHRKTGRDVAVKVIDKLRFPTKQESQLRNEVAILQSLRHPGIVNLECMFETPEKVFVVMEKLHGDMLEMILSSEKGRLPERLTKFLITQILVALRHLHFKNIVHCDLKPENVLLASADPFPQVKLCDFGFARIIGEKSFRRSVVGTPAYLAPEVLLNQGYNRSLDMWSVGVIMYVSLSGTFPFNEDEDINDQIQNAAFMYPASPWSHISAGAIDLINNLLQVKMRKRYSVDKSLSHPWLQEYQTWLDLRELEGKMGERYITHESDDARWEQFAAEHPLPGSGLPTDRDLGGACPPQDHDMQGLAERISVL
Conditions: at 0.1 µM.

For assay [11], the target named is T3, Serine/threonine-protein kinase D2 (Homo sapiens). Conditions: at 1 µM.
Assay [12] concerns the target T4, Serine/threonine-protein kinase D3 (Homo sapiens) (UniProt O94806).
T4 sequence (whole entry): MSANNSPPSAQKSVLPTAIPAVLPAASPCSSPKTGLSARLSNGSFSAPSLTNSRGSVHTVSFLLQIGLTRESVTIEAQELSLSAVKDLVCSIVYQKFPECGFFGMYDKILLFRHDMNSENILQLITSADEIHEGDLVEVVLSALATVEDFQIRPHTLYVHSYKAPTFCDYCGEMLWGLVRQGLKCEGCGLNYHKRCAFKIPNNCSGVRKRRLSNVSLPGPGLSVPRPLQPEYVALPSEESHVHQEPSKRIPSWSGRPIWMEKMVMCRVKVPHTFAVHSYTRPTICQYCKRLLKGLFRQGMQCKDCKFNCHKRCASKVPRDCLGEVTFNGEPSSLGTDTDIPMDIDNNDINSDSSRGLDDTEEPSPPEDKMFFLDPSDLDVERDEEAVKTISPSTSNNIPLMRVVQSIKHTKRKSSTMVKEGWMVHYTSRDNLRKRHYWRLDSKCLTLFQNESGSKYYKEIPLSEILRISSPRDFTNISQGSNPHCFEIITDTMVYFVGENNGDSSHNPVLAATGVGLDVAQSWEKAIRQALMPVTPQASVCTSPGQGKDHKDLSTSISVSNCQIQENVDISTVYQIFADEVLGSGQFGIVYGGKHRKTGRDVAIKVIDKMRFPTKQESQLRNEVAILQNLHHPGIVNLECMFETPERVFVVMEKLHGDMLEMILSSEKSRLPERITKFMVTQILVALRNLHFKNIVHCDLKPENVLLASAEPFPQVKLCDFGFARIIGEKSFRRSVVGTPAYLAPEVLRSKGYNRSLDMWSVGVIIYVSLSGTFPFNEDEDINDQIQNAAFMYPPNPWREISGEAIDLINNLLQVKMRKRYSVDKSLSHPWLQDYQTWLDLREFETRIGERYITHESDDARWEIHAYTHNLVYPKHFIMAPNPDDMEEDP
Conditions: at 0.1 µM.

Assay [13] has as its target T4, Serine/threonine-protein kinase D3 (Homo sapiens). The conditions noted are these: at 1 µM.
Assay [14] addresses T5, cGMP-dependent protein kinase 1 (Homo sapiens) (UniProt Q13976).
T5 sequence (whole entry): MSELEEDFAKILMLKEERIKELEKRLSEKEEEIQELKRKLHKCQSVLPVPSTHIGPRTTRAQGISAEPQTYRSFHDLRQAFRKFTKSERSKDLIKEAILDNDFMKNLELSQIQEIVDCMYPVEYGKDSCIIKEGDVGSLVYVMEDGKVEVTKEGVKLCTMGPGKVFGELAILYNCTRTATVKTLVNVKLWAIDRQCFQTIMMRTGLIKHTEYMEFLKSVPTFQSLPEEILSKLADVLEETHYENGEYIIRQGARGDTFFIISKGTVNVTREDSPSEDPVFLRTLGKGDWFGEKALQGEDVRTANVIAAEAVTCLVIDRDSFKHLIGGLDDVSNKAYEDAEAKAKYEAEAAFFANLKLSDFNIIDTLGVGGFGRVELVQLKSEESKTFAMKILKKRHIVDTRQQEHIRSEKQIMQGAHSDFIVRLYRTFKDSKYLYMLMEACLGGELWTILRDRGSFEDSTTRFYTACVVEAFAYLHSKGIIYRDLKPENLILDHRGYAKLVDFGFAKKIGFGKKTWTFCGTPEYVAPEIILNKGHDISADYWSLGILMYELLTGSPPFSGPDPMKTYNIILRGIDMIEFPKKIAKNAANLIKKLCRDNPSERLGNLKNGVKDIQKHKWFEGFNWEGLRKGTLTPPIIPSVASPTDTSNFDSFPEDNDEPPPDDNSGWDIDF
The conditions noted are these: at 0.1 µM.

Assay [15] has as its target T5, cGMP-dependent protein kinase 1 (Homo sapiens). The conditions noted are these: at 1 µM.
The target in assay [16] is T6, cGMP-dependent protein kinase 2 (Homo sapiens) (UniProt Q13237).
T6 sequence (whole entry): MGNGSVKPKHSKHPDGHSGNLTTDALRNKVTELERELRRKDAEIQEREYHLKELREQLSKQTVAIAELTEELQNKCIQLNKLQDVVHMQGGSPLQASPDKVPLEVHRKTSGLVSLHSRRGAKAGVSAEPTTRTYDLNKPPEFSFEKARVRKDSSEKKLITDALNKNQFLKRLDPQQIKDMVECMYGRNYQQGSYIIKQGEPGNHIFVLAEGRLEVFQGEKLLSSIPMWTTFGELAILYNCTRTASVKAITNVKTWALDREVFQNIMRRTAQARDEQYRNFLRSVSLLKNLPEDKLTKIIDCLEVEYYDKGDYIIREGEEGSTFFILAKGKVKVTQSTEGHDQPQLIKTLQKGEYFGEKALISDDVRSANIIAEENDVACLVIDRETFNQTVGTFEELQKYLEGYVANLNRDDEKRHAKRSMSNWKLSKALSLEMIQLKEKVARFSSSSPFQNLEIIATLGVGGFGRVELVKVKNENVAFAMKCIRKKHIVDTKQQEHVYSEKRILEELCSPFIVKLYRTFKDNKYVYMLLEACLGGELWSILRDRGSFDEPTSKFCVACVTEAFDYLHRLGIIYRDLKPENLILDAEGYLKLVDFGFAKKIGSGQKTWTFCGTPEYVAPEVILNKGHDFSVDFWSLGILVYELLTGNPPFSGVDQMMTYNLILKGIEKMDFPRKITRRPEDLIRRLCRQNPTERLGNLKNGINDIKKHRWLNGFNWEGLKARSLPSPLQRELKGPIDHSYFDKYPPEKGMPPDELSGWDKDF
Conditions: at 0.1 µM.

The target of assay [17] is T6, cGMP-dependent protein kinase 2 (Homo sapiens). The conditions noted are these: at 1 µM.
The target of assay [18] is T7, cAMP-dependent protein kinase catalytic subunit PRKX (Homo sapiens) (UniProt P51817).
T7 sequence (whole entry): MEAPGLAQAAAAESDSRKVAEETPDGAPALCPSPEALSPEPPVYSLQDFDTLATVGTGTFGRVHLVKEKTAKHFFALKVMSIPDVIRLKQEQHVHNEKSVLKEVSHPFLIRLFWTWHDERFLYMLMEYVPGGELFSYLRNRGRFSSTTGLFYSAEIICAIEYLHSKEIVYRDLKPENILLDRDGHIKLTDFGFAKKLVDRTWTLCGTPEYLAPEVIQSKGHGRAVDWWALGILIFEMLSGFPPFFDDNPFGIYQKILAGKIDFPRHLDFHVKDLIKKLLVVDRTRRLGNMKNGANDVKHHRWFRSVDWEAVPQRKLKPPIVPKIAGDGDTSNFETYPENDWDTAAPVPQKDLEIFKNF
The conditions noted are these: at 0.1 µM.

Assay [19] concerns the target T7, cAMP-dependent protein kinase catalytic subunit PRKX (Homo sapiens). The conditions noted are these: at 1 µM.
For assay [20], the target named is Rho-associated protein kinase 1 (Homo sapiens) (UniProt Q13464). The conditions noted are these: at 0.1 µM.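 Note: values are mean percent inhibition of ROCK1.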
Sequence of Rho-associated protein kinase 1 (Homo sapiens) (Q13464 2-1354 limits assumed): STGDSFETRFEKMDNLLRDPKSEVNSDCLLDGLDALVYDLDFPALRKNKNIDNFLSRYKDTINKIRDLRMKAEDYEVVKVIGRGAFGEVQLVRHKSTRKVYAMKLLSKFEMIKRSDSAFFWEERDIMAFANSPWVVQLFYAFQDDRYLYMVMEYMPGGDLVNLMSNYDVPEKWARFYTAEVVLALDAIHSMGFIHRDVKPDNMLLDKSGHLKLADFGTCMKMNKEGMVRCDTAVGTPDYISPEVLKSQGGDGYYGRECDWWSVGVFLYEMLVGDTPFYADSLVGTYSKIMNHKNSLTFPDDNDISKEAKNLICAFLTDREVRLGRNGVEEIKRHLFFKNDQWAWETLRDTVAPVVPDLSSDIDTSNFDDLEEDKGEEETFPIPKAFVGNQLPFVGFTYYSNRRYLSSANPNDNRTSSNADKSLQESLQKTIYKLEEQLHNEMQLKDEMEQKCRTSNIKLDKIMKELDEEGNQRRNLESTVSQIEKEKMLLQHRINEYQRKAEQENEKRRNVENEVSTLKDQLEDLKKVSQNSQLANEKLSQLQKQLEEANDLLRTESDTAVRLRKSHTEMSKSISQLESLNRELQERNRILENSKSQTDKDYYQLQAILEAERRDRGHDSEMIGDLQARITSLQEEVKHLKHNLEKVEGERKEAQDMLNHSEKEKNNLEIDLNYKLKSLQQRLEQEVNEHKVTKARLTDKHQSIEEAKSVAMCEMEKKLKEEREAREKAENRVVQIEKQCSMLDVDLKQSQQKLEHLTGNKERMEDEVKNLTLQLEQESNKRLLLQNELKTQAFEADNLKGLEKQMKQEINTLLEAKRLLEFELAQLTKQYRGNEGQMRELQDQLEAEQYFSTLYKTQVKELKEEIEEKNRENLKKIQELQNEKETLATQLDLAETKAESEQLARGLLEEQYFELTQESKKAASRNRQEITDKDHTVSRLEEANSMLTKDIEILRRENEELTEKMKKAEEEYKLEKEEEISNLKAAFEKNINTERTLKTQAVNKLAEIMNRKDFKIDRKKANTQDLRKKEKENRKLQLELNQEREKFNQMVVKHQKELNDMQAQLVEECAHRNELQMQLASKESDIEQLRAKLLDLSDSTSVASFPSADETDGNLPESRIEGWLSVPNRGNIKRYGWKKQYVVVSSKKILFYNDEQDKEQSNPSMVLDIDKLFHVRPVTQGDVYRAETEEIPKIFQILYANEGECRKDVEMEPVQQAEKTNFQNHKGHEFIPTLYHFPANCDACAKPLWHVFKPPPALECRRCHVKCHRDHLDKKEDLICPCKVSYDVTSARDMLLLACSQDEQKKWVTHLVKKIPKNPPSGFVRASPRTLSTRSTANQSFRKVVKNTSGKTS

Sequence of Protein kinase C beta type (Homo sapiens) (P05771 2-671 limits assumed): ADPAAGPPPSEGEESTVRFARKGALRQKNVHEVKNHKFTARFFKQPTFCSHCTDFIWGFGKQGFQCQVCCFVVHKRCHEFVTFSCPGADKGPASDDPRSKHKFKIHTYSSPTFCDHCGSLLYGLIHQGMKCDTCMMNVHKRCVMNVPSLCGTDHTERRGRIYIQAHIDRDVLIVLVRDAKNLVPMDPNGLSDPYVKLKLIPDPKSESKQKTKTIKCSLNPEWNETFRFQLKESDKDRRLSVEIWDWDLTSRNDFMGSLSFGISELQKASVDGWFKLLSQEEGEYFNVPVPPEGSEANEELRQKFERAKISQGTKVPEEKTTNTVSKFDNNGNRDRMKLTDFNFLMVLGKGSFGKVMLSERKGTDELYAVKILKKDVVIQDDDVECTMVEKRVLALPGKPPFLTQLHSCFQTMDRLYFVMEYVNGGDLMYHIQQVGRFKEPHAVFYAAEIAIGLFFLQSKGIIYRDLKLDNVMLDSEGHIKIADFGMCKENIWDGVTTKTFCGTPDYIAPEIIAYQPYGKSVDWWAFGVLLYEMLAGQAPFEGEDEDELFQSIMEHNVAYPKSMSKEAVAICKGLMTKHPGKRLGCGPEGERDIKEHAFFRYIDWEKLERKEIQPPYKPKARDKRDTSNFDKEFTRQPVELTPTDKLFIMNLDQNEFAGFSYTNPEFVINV
Sequence of Protein kinase C theta type (Homo sapiens) (Q04759 whole entry, looked up): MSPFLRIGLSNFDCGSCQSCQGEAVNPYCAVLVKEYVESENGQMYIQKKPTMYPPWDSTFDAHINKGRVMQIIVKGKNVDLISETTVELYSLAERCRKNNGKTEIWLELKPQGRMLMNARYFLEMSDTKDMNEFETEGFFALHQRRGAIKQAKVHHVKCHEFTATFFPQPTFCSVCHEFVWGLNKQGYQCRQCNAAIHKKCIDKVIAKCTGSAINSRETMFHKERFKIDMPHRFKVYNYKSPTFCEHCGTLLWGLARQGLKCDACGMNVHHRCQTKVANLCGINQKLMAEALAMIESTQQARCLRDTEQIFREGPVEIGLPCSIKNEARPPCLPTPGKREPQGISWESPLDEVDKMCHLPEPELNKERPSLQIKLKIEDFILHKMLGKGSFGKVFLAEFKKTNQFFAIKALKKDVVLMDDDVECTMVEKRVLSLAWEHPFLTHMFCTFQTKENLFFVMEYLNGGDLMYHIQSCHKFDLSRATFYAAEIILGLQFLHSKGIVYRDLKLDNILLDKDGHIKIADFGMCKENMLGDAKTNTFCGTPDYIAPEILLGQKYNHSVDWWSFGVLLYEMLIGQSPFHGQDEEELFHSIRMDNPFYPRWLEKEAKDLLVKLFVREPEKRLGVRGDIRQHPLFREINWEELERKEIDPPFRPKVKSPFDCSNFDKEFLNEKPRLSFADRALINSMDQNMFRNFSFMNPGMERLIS

With `CCn1c(-c2nonc2N)nc2c(C#CC(C)(C)O)ncc(OC3CCNCC3)c21`, the inhibition in assay [1] was 89.5%; in [2], -0.03%; in assay [3], 6.53%; in assay [4], 38%; in assay [5], 81.5%; in assay [6], 19.7%. The inhibition in [7] stood at 61.7%; in [8], 4.17%; in assay [9], 13.4%; in assay [10], 3.98%; in assay [11], 11.1%; in assay [12], 3.96%. Besides, the inhibition was determined as 14.2% in assay [13]; 31.1% in assay [14]; 77.4% in assay [15]; 60.5% in assay [16]; 83.2% in assay [17]; 74.4% in assay [18]. Besides, the inhibition was 89% in assay [19] and 3.14% in [20].

As to `CCN(CC)S(=O)(=O)c1ccc(OC)c(Nc2ncc(-c3ccccc3)o2)c1`, the inhibition is 3.98% in assay [1]; 0.63% in assay [2]; -0.91% in assay [3]; 1.36% in assay [4]; 1.38% in assay [5]; 0.23% in assay [6]. The inhibition in assay [7] is 1.41%; in assay [8] it was 1.66%; in assay [9], 0.39%; in [10], 0.75%; in assay [11], 1.51%; in [12] it was -0.55%. In addition, the inhibition is 0.06% in assay [13]; 0.75% in assay [14]; 0.61% in assay [15]; 0.25% in assay [16]; 0.95% in assay [17]; 0.38% in assay [18]. Besides, the inhibition amounted to 0.62% in assay [19] and 0.86% in [20].

Values taken from ChEMBL document CHEMBL1961873, “Compounds: GSK PKIS; Assays: Nanosyn kinase panel” (2012).
